# A3A deaminase: human APOBEC3A DNA deaminase inhibition; inhibition, % at 20 µM; 330,000 tested, 0.41% active; recombinant A3A, FAM/TAMRA ssDNA deamination fluorescence;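 active means at least 40% inhibition at 20 µM here, with at most 30% in a related deaminase screen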;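 further: plate controls were A3A with DMSO for no effect and wells lacking A3A enzyme for full effect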
# ALR H2O2 inh: blocks human ALR sulfhydryl oxidase activity. P55789. AID 485317. purified ALR, DTT oxidation, H2O2 HRP-luminol luminescence. 290,000 tested, 3.8% active. inhibition, % (test concentration not listed);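 active means mean replicate inhibition above about 79%, with every replicate also reaching it, limit read from the data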
# Target sequence (P55789 whole entry, looked up): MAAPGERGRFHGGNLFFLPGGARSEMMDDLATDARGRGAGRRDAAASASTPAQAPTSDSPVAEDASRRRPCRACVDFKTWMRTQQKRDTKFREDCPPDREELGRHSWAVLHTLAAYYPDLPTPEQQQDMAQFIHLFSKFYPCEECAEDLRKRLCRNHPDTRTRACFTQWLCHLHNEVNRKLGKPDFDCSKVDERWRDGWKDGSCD
# CendR NRP1 mod: modulators of CendR peptide binding to human neuropilin-1; FAM-RPARPAR peptide binding to NRP-1, fluorescence polarization; inhibition, % at 25 µM; 360,000 tested, 0.85% active;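 active means inhibition or corrected inhibition above about 18%, plus a signal ratio from 0.5 to 1.5, limit read from the data, passing the limit was not always enough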
# PfM18AAP inh-1: blocks P. falciparum M18 aspartyl aminopeptidase; recombinant PfM18AAP, H-Glu-NHMec fluorogenic cleavage; inhibition, % at 7.35 µM; 290,000 tested, 1.2% active;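 active means inhibition above the campaign mean inhibition over all tested compounds plus 3 SD, cut at about 28% in these data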;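 further: 0% = plate median of test compound wells and 100% = 2 mM ZnCl2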
# A3G deaminase: inhibitors of human APOBEC3G DNA deaminase | recombinant A3G, ssDNA deamination FAM/TAMRA fluorescence | inhibition, % at 20 µM | 330,000 tested, 0.28% active | AID 493012;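 active means inhibition of at least 40% at 20 µM, with no more than 30% in the related APOBEC3A deaminase screen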;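 further: plate controls were DMSO wells with A3G for no effect and wells lacking A3G enzyme for full effect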
# CR mimetic SO: yeast age-related superoxide inhibition as caloric restriction mimetic. AID 2690. superoxide response (% of plate mean), % at 10 µM. 330,000 tested, 0.18% active. S. cerevisiae aged cells, superoxide DHE fluorescence; stronger effect = lower value;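 active means superoxide response under a set limit, about three screen SD below normal, cut at about 65% in these data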;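 further: yeast aged for seven days with compound at 30 °C before DHE staining; 100% = average MFI of all compound-treated wells on the plate with controls excluded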
# PfM18AAP inh-2: confirmation of Plasmodium falciparum M18 aspartyl aminopeptidase inhibitors | inhibition, % at 7.35 µM | recombinant PfM18AAP, H-Glu-NHMec fluorogenic cleavage | 2,400 tested, 28% active | shares compounds with PfM18AAP inh-1;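 active means mean inhibition over replicate wells above the hit cutoff set for the earlier primary screen, cut at about 29% in these data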;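 further: 0% = median of test compound wells and 100% = 2 mM ZnCl2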
# CTSL1 confirm: Cathepsin L (human) inhibition, confirmation | shares compounds with PfM18AAP inh-1 | purified cathepsin L1, Z-Leu-Arg-MCA fluorescence | inhibition, % at 5.96 µM | 2,400 tested, under 10 active;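 active means average inhibition across replicates above the hit cutoff set in the earlier primary screen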;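 further: 0% = median of test compound wells and 100% = Z-Phe-Ala-diazomethylketone 1 µM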
# Target sequence (P07711 whole entry, looked up): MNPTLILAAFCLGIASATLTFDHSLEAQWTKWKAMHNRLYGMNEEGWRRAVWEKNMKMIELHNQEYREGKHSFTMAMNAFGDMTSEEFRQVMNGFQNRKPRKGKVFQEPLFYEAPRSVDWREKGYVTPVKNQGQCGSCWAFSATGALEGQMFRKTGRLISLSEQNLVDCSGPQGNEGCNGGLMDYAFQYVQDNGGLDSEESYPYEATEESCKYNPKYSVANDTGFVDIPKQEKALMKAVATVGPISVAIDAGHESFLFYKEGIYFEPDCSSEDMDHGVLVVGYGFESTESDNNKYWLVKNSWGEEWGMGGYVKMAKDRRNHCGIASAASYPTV
# The depositor's hits bear a star; ? = inconclusive; . = no result shown. Rows were chosen to be rich in hits. Some 5.2% of all compounds tested hit in one or more screens of this group.
SMILES,A3A deaminase,ALR H2O2 inh,CendR NRP1 mod,PfM18AAP inh-1,A3G deaminase,CR mimetic SO,PfM18AAP inh-2,CTSL1 confirm
O=C(O)C1OC(Oc2c(-c3ccc(O)c(O)c3)oc3cc(O)cc(O)c3c2=O)C(O)C(O)C1O (stereo not given),9,99*,.,65*,5,101,43*,4
CCOc1ccc(CCNS(=O)(=O)c2cn(C)cn2)cc1OCC,3,-1,7,0,15,113,.,.
COc1ccccc1CCC(=O)OCC(=O)NC1CCCCC1,-2,-2,8,-7,-7,103,.,.
COc1ccc(C)cc1NC1=C(Cl)C(=O)N(C2CCCCC2)C1=O,-2,.,-12,-6,-6,106,.,.
CCCCNC(=O)NNc1nc(Cl)cc(C)c1C#N,2,?,5,54*,-10,107,45*,0
O=Cc1ccccc1-n1cncn1,0,2,-1,0,-5,94,.,.
CC(C)=CCOc1ccc([C@@H]2COc3c(ccc4c3C=CC(C)(C)O4)C2)c(O)c1,-2,-2,4,.,-10,94,.,.
CCN(C(=O)COC(=O)c1ccccc1Cc1ccccc1)C1CCS(=O)(=O)C1 (stereo not given),-3,-4,14,.,-8,101,.,.
CCOc1cccc2cc(-c3nnc(NCc4ccco4)s3)c(=O)oc12,4,30,-23,32*,5,109,-14,2
CC1(C)CC(CC(=O)NNc2nc(-c3ccccc3)cs2)C(=O)O1 (stereo not given),-2,.,-2,34*,-2,93,-1,-7
COc1ccc(C(C)C)cc1S(=O)(=O)Nc1ccncc1,-2,-1,-2,37*,-5,101,-58,-2
COC(=O)c1ccc(CN2C(=O)c3ccccc3S2(=O)=O)cc1,1,0,-6,-3,-7,85,.,.
COc1ccccc1CC(=O)NCc1csc(-c2cccs2)n1,3,-7,0,4,-1,101,.,.
COc1cc(C(=S)N2CCCCC2)ccc1O,-7,82*,2,36*,-2,113,-22,-4
c1ccc2c(c1)Nc1nccnc1S2,.,7,-19,36*,.,92,4,-7
CCCc1cc(N2CCC(C(N)=O)CC2)nc(-c2ccccc2)n1,4,.,8,2,-6,104,.,.
CC(C)Cc1nnc(NC(=O)CSc2ncn[nH]2)s1,-2,-2,-6,38*,-7,110,40*,2
O=C(O)C1=C[C@@H](c2ccc3c(c2)OCO3)C[C@@H](OCc2ccc(CO)cc2)O1,1,-7,-12,36*,-4,100,-13,2
Cc1cc(CNC(=O)c2ccc3c(c2)OCO3)c2ccccc2n1,-1,7,-6,33*,-4,108,10,-3
CC(=O)NS(=O)(=O)c1ccc2sc(C)nc2c1,2,-9,3,22,6,88,-32,0
O=C(Cn1nnc(-c2ccc(S(=O)(=O)N3CCCC3)cc2)n1)Nc1ccccc1-n1cccc1,-1,2,-2,-2,5,125,.,.
CC(=O)C1=C(C)Nc2cc(C(F)(F)F)ccc2S1,-5,.,-7,36*,-9,86,-4,-1
COc1cccc(OCC(=O)NNC(=O)c2ccc3ccccc3c2O)c1,-4,.,10,37*,-5,.,-17,-5
O=C(COc1ccccc1)N/N=C/c1ccc([N+](=O)[O-])o1,1,-32,4,39*,-5,144,-20,7
CC(C)(C)c1ccc(S(=O)(=O)O/N=C2/CCCCC2c2ccc([N+](=O)[O-])cc2[N+](=O)[O-])cc1 (stereo not given),1,-2,-1,38*,-3,90,-28,2
SMILES,A3A deaminase,ALR H2O2 inh,CendR NRP1 mod,PfM18AAP inh-1,A3G deaminase,CR mimetic SO,PfM18AAP inh-2,CTSL1 confirm
Fc1ccccc1NC(=S)NCCc1ccc(Cl)cc1,-4,-1,7,-1,-6,137,.,.
c1ccc2sc(NN=C3CCCCCC3)nc2c1,-1,4,2,33*,0,147,-35,0
COc1cc(C(=O)N/N=C/c2sc(=O)n(-c3ccccc3)c2Cl)cc(OC)c1OC,-1,2,-32,5,-1,111,.,.
O=C(NC(=S)Nn1cnnc1)c1ccccc1Cl,1,.,-13,83*,3,81,52*,-7
Cc1cc(=O)n2[nH]c(N)c(N=Nc3ccccc3)c2n1,.,31,-3,41*,.,135,32*,8
O=C(CSc1ccc2ccccc2c1)NCCc1ccc(O)c(O)c1,4,99*,-7,57*,3,104,41*,4
O=C(O)c1cnn2c(C(F)(F)F)cc(-c3ccco3)nc12,6,-8,1,-2,-2,107,.,.
O=C(Nc1cccnc1)c1cccc(F)c1,1,-2,-6,1,3,124,.,.
CCS(=O)(=O)n1nc(-c2ccco2)nc1N,-2,-5,-8,2,-3,97,.,.
CCN(CCO)c1ncnc2onc(-c3ccc(F)cc3)c12,3,-5,8,-16,-2,103,.,.
CCc1nnc(N/N=C/c2ccc(-c3ccc([N+](=O)[O-])cc3)o2)n1N,-1,-17,-23,43*,-4,94,-36,-3
CCOC(=O)C(C)Sc1nc2c(c(=O)[nH]c(=O)n2C)n1C/C=C(/C)Cl (stereo not given),65,-10,-11,37*,37,98,3,3
N#C/C(=C\c1ccc(O)c(O)c1)S(=O)(=O)c1ccccc1,2,99*,-98,51*,7,97,24,5
CC(C)(C)NC(=O)C(=O)N/N=C/c1ccc(Br)cc1,1,-2,-1,-7,2,99,.,.
O=C(CSc1nc2ccccc2s1)NCCCN1CCOCC1,-1,-11,-1,-6,-3,97,.,.
COc1ccc2nc(Nc3sc4c(c3C(N)=O)CCCC4)sc2c1,1,9,-43,42*,15,99,-24,-5
CSCCC(NC(=O)C12CC3CC(CC(C3)C1)C2)C(=O)OCC(=O)c1ccc(Cl)cc1 (stereo not given),-1,-7,-1,0,-2,98,.,.
CSc1ccccc1NC(=O)CSCc1nc2sc(C)c(C)c2c(=O)[nH]1,-5,57,-22,.,-12,104,.,.
OC(Cc1cccnc1)(c1ccccc1)c1ccccc1,.,.,-4,.,.,.,.,.
